Among all 310,000 compounds or so, about 14,000 (4.5%) showed an effect of 50% or more. Effects have a minus sign here. This is one part of a sample in which strong results are shown more often than they occur.
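Note: peak tail current of the secondary pulse compared with the same well before compound.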

The target in this experiment is human ether-à-go-go-related gene (hERG) potassium channel (human, UniProt Q12809). Description: primary screen, population patch clamp on CHO cells stably expressing hERG; higher = less effect of the substance.
Sequence of human ether-à-go-go-related gene (hERG) potassium channel (Q12809 whole entry, looked up): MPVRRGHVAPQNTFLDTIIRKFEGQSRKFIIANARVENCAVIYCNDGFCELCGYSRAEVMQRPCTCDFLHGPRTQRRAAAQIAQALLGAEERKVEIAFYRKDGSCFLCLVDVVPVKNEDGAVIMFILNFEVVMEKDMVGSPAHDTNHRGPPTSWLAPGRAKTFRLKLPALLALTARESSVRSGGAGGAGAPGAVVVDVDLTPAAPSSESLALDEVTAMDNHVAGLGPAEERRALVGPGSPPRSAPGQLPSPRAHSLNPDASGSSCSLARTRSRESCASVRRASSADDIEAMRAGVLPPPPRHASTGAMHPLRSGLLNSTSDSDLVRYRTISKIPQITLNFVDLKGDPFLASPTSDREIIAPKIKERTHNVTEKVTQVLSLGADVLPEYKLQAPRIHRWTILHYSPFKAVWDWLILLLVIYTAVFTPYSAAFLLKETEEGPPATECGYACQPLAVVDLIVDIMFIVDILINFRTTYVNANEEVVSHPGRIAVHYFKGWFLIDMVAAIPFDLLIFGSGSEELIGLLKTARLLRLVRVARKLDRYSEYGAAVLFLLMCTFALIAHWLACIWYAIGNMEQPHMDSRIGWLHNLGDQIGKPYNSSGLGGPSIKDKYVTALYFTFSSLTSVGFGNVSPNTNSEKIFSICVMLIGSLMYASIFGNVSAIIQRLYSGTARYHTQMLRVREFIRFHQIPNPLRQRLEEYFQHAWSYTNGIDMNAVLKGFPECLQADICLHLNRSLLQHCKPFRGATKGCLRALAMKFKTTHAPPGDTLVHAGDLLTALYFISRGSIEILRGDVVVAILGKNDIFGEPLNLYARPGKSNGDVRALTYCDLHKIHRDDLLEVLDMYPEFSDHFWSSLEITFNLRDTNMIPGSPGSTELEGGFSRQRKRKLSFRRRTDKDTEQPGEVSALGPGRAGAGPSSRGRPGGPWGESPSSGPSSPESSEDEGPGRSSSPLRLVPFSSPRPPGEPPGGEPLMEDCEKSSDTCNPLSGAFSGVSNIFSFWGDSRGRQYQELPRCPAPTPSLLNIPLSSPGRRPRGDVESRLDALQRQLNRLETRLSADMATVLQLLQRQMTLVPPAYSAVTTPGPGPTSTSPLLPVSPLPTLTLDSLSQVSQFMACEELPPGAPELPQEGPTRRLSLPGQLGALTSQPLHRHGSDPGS
As to `COc1ccccc1N(C(=O)CCl)c1cn(C(C)=O)c2ccccc12`, the “hERG current change (%, negative = inhibition) at 10uM” value is recorded as -10.6%.

Turning to `COC(=O)CN1C(C)=Nc2ccc(C)cc2C1c1ccccc1` (stereo not shown), the “hERG current change (%, negative = inhibition) at 10uM” value is -43.1%.

For the compound `CSc1ccc(S(=O)(=O)NCC(=O)OCC(=O)N2CCCCC2C)cc1[N+](=O)[O-]` (stereo not shown), the “hERG current change (%, negative = inhibition) at 10uM” value is 4.74%.

On to `CN1C(C(=O)NCc2ccccc2)CC2Cn3c(nc4ccccc43)C21` (stereo not shown), for which the “hERG current change (%, negative = inhibition) at 10uM” value is recorded as -0.69%.

Regarding `CCOP(=O)(OCC)/C(C#N)=C/c1ccc(Br)cc1`, the “hERG current change (%, negative = inhibition) at 10uM” value is on record as -13.5%.

Regarding `Cc1ccc(S(=O)(=O)c2nc(S(C)(=O)=O)sc2N2CCC(C(N)=O)CC2)cc1`, the “hERG current change (%, negative = inhibition) at 10uM” value was 7.6%.

Consider `Cc1oc2c(c1C(=O)NCc1cccnc1)C(=O)c1ccccc1C2=O`, for which the “hERG current change (%, negative = inhibition) at 10uM” value is -47%.

Take `N#CCN1CCCC(C(N)=O)C1` (stereo not shown): the “hERG current change (%, negative = inhibition) at 10uM” value was 0.891%.

With `Cl.c1ccc(COC(CN2CCCCCC2)CN2CCCCCC2)cc1`, the “hERG current change (%, negative = inhibition) at 10uM” value is on record as -63.6%.

Consider `CN(Cc1ccccc1)C(=O)c1ccc2c(c1)OCCO2`, for which the “hERG current change (%, negative = inhibition) at 10uM” value is given as 5.55%.

On to `COC(=O)c1ccccc1OCCCOc1ccc(C=O)cc1OC`, for which the “hERG current change (%, negative = inhibition) at 10uM” value is -4.02%.

For `O=C(NCc1cccnc1)c1sc2cc(Cl)ccc2c1Cl`, the “hERG current change (%, negative = inhibition) at 10uM” value was -55.4%.

In the case of `FC(F)(F)c1cccc(Cc2noc(CN3CCSCC3)n2)c1`, the “hERG current change (%, negative = inhibition) at 10uM” value was 0.814%.

On to `COC(=O)c1ccccc1NS(=O)(=O)c1ccc2[nH]c(=O)[nH]c2c1`, for which the “hERG current change (%, negative = inhibition) at 10uM” value is 16.4%.

For `COc1ccc(-c2noc(N3CCC(C(=O)Nc4ccccc4Cl)CC3)n2)cc1`, the “hERG current change (%, negative = inhibition) at 10uM” value was determined as 10.8%.

As for `CC(=O)NC(Cc1cc(C)ccc1C)C(=O)N1CCN(C(=O)c2ccccc2Br)CC1` (stereo not shown), the “hERG current change (%, negative = inhibition) at 10uM” value amounted to -0.358%.

As to `CN(Cc1ccccc1)S(=O)(=O)c1ccc(OCC(=O)N2CCC(C(N)=O)CC2)cc1`, the “hERG current change (%, negative = inhibition) at 10uM” value stood at -2.99%.

`OC(COC(c1ccc(F)cc1)c1ccc(F)cc1)CN1CCc2ccccc2C1` (stereo not shown): the “hERG current change (%, negative = inhibition) at 10uM” value is recorded as -73.7%.

Consider `CCc1ccc(OCC(O)CN2CCC(CN3C(=O)c4cccc5cccc(c45)C3=O)CC2)cc1.Cl` (stereo not shown), for which the “hERG current change (%, negative = inhibition) at 10uM” value is -41.1%.

For `CCOc1cc(C#N)ccc1OCC(=O)N1CCN(C(=O)c2cccs2)CC1`, the “hERG current change (%, negative = inhibition) at 10uM” value is reported as -67.7%.

Regarding `CN(C)S(=O)(=O)Oc1ccsc1C(=O)Nc1ccc(Br)cc1`, the “hERG current change (%, negative = inhibition) at 10uM” value came to -12.2%.

With `CCCCc1ccc(N2C(=NC(=O)C3CCCO3)SC3CS(=O)(=O)CC32)cc1` (stereo not shown), the “hERG current change (%, negative = inhibition) at 10uM” value was -56.5%.

Turning to `Cc1ccc(S(=O)(=O)N(C)C)cc1NC(=O)COC(=O)CC1CCCC1`, the “hERG current change (%, negative = inhibition) at 10uM” value was -74.2%.

On to `CN1CCN(c2ccccc2NC(=O)c2ccc(-c3ccc(Cl)cc3Cl)o2)CC1`, for which the “hERG current change (%, negative = inhibition) at 10uM” value was -3.82%.

Regarding `Cn1c(=O)c2ncn(CC(=O)N=Nc3c(O)[nH]c4ccccc34)c2n(C)c1=O`, the “hERG current change (%, negative = inhibition) at 10uM” value is on record as 20.7%.

Turning to `CCOC(=O)N1CCN(C(=O)c2c[nH]c3ccc(S(=O)(=O)N(C)c4ccccc4C)cc3c2=O)CC1`, the “hERG current change (%, negative = inhibition) at 10uM” value is -1.1%.

`O=C1C2=C(SCCS2)C(=O)N1CCCO`: the “hERG current change (%, negative = inhibition) at 10uM” value is 4.66%.

Consider `N#Cc1ccccc1OCC(=O)Nc1c(C(=O)C2CC2)oc2ccccc12`, for which the “hERG current change (%, negative = inhibition) at 10uM” value was determined as 2.52%.

As to `O=C(CSc1ccc2nnc(-c3ccccn3)n2n1)NCc1ccco1`, the “hERG current change (%, negative = inhibition) at 10uM” value is given as -63.1%.

On to `COc1cccc(N2CCN(C(=O)c3ccc(CS(=O)c4ccccc4Cl)o3)CC2)c1` (stereo not shown), for which the “hERG current change (%, negative = inhibition) at 10uM” value was -30.8%.

Take `C/C=C(\C)c1nnc(NC(=O)OCC)s1`: the “hERG current change (%, negative = inhibition) at 10uM” value is 8.46%.

Regarding `Cc1ccc(CS(=O)Cc2ccc(C(=O)N3CCN(c4ccc(F)cc4)CC3)o2)cc1` (stereo not shown), the “hERG current change (%, negative = inhibition) at 10uM” value is listed as -52.9%.

For `C=CCNC(=S)NCC1COc2ccccc2O1` (stereo not shown), the “hERG current change (%, negative = inhibition) at 10uM” value turned out to be 19.6%.

With `O=C(Oc1coc(CSc2ncccn2)cc1=O)c1ccccc1[N+](=O)[O-]`, the “hERG current change (%, negative = inhibition) at 10uM” value is on record as 14.4%.

In the case of `Cc1sc2ncnc(OCC(=O)NCc3cccs3)c2c1C`, the “hERG current change (%, negative = inhibition) at 10uM” value is given as 6.03%.

On to `COc1ccc(C(=O)N2CCc3cc(OC)c(OC)cc3C2c2ccc(OC)c(OC)c2)cc1OC` (stereo not shown), for which the “hERG current change (%, negative = inhibition) at 10uM” value is on record as 1.43%.

With `CC(C)n1cc(CN2CCCC(C(=O)Nc3cccc(-c4cc5ccccc5[nH]4)c3)C2)cn1` (stereo not shown), the “hERG current change (%, negative = inhibition) at 10uM” value came to -46.3%.

For `CC(C)(C)NS(=O)(=O)c1cccc(S(=O)(=O)c2cccc(S(=O)(=O)NC(C)(C)C)c2)c1`, the “hERG current change (%, negative = inhibition) at 10uM” value is listed as -35.3%.

As for `CN1C(C(=O)NCc2ccco2)=CC(c2ccc(F)cc2)=NS1(=O)=O`, the “hERG current change (%, negative = inhibition) at 10uM” value is given as -34.2%.

For `O=C(CCCn1c(=O)[nH]c2cc(Cl)ccc2c1=O)NCCN1CCN(c2ccccc2)CC1`, the “hERG current change (%, negative = inhibition) at 10uM” value is recorded as -48.4%.

For the compound `CCc1ccc(C(=O)COC(=O)c2ccco2)cc1`, the “hERG current change (%, negative = inhibition) at 10uM” value came out at 9.18%.

In the case of `Nn1c(SCc2cccc(F)c2)nnc1-c1ccncc1`, the “hERG current change (%, negative = inhibition) at 10uM” value came out at -4.03%.

As to `CCOc1cc(N2CCOCC2)c(OCC)cc1NC(=O)CN1C(=O)C2CC=CCC2C1=O` (stereo not shown), the “hERG current change (%, negative = inhibition) at 10uM” value came to -8.84%.

The values above are taken from article PMC4336329 (PLoS ONE, 2015).
